Measurements published in PubChem BioAssay AID777 (Sanford-Burnham Center for Chemical Genomics, 2007).
About 19,000 (20%) of roughly 96,000 compounds were called active.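 How the source made its calls: active means blocking of liver enzyme CYP2C9 beyond about 50% at 5 µM (limit read from the data); inactive means the rest.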 Only a sample is shown.

Biological target: Cytochrome P450 2C9 (Homo sapiens) (UniProt P11712)
Assay: blockers of cytochrome P450 2C9 activity – biochemical, luminescence, ADME assay, primary screen (AID 777)
Conditions: CYP2C9 Supersomes, luciferin-H conversion, at 5 µM, hits give high values

Cytochrome P450 2C9 (Homo sapiens), sequence (P11712 whole entry, looked up): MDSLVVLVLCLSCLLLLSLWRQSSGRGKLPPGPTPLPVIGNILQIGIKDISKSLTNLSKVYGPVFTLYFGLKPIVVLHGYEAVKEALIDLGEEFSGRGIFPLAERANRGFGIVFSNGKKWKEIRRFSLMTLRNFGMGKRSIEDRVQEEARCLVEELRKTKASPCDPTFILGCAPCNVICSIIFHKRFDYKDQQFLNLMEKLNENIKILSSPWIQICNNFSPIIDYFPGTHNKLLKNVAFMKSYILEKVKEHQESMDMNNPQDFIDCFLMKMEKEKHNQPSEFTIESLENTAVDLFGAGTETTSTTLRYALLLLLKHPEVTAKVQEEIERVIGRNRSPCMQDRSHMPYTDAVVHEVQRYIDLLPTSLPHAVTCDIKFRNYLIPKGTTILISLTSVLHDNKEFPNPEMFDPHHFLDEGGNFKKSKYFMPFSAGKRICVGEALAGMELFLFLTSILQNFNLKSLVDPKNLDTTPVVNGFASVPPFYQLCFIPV

inhibition, inactive:
COc1ccc(C(=O)Nc2c(N)nc(SCC(=O)N3CCC(C)CC3)[nH]c2=O)cc1OC -5.6%
COc1ccc(NC(=O)Nc2ccc3nc(C)c(C)nc3c2)cc1 18.7%
COCCCNCC(=O)Nc1sc(C)c(C)c1C(=O)OC 39.5%
CC(C)(C)NC(=O)CN(Cc1cccs1)C(=O)CNS(=O)(=O)c1ccccc1 26.8%
CCOC(=O)c1ccccc1NC(=O)CC1Nc2ccccc2NC1=O (centres undefined) 29.5%
COc1ccc(OC(C)C(=O)Nc2cccnc2)cc1 (centres undefined) 3.3%
CCCc1cc(=O)n2[nH]c(SCc3ccccc3)nc2n1 43.9%
CC(C)OC(=O)C(C#N)c1nc2ccccc2nc1N1CCN(Cc2ccc3c(c2)OCO3)CC1 (centres undefined) 16.9%
O=C(O)c1cscn1 -3.7%
Cc1cccc(NC(=O)CSc2nnc(NC(=O)CN3CCOCC3)s2)c1 10.9%
CCCCCN(C(=O)NC(=O)Nc1ccccc1C)S(C)(=O)=O 32.9%
COC(C)(C)[C@]12CC(O)(C(C)C)ON1[C@H]1CCCCC1N2O (some centres undefined) -1.4%
Cc1ccc(OCc2nnc(NC(=O)OCC(C)C)s2)cc1 20.2%
Cc1cc(NCc2ccco2)n2c(nc3ccccc32)c1C#N 20.4%
CC(C)(C)Cc1nnc(NC(=O)c2cc(-c3ccccc3)nc3ccccc23)s1 11.3%
COc1ccc(C(=O)Cn2nnc(-c3ccc(N4CCOCC4)cc3)n2)cc1OC -6%
COCc1[nH][nH]c(=O)c1C=Nc1ccc(F)cc1F -10%
COc1ccc(C(=O)N(Cc2ccc(N(C)C)cc2)C2CCS(=O)(=O)C2)cc1 (centres undefined) -2.3%
CSc1nc(N(C)NC(=O)c2cccc(C)c2)c2ccccc2n1 -0.3%
Cn1c(=O)oc2cc(S(=O)(=O)N3CCC(C(=O)Nc4ccc(OC(F)(F)F)cc4)CC3)ccc21 -62.7%
COc1ccc(C2CC(=O)Nc3sc(=N)c4c(N)c(C#N)c(N)nc4c32)cc1OC (centres undefined) 41.6%
CC(C)(C)NC(=O)NC(=O)COC(=O)CCC1CCCCC1 11.7%
COc1ccc(CC(=O)Nc2nc3n(n2)C(c2ccccc2)CC(=O)N3)cc1OC (centres undefined) -5.5%
Cc1ccc2[nH]c3c(c2c1)CN(C(=O)CN1CCN(c2ccccc2)CC1)CC3 30.7%
Cc1c(C(=O)Nc2ccccc2Cl)oc2ccc(S(=O)(=O)N3CCC4(CC3)OCCO4)cc12 31.2%
CC1(C)CC(=O)C(C=NCc2cccnc2)=C(O)C1 -14.4%
Cc1nnc(C)n1/N=C/c1ccc(C(C)C)cc1 8.3%
CC(NCCO)C(=O)C12CC3CC(CC(C3)C1)C2 (centres undefined) -0.7%
Nn1c(SCC(=O)NC2CCCC2)nnc1-c1ccccc1F 8.6%
Cc1ccc(S(=O)(=O)c2c(N)n(C)c3nc4ccccc4nc23)cc1 14.2%
Cc1ccc(C(c2nnnn2CS(=O)(=O)c2ccc(C)cc2)N2CCC(C)CC2)cc1 (centres undefined) -18.8%
Cc1cnc(NC(=O)C2CCCC2)s1 10.7%
O=C(c1c(Cl)nc2sccn12)N1CCCc2ccccc21 28.1%
O=C(COC(=O)CCc1c[nH]c(=O)[nH]1)Nc1ccccc1Cl -6%
CC1=NC2(CCCc3c2no[n+]3[O-])N(O)C1(C)C (centres undefined) 11.5%
CCCS(=O)(=O)N1CCCC(C(=O)NCc2ccco2)C1 (centres undefined) 0.9%
CC1(C)Cc2cccc(OCC(=O)Nc3nccs3)c2O1 31%
Cc1cc(=O)[nH]c(SCc2cccc(F)c2)n1 23.7%
COc1ccc(C)cc1NC(=O)CCS(=O)(=O)c1cccc2nonc12 34.9%

inhibition, active:
COc1ccc(-c2cc(C3CCN(c4ncccc4[N+](=O)[O-])CC3)[nH]n2)cc1 97.2%
COc1ccc(N2CCN(CCNC(=O)c3nnc(Cc4c(F)cccc4Cl)o3)CC2)cc1 66.3%
COc1cccc(-n2cc3c(c2-c2ccccc2)c(=O)n(C)c(=O)n3C)c1 64.6%
COc1ccc(OC)c(C(c2nnnn2C(C)(C)C)N2CCc3ccccc3C2)c1 (centres undefined) 98.9%
CC1=CC(C)(C)N(C(=O)CSc2nccn2C)c2cc(C)ccc21 61.4%
CC1(c2ccccc2Cl)NC(=O)N(CC(=O)NC(=O)NCc2ccco2)C1=O (centres undefined) 67.6%
CCOC(=O)c1cccc(NC(=O)C2CCCN(S(=O)(=O)c3cnc[nH]3)C2)c1 (centres undefined) 95.6%
COc1ccc(-c2oc(/N=C/N3CCCC3)c(C#N)c2-c2ccc(OC)cc2)cc1 96.9%
CCOC(=O)c1c(C)[nH]c(C(=O)NCc2ccccc2OC)c1C 78.3%
FC(F)(F)c1cc(-c2ccco2)nc(NCc2ccc(Cl)cc2)n1 97.5%
